This passage reports growth results from PubChem BioAssay (NCI).

This is part of a sample that, as a whole, favours compounds with a hit. Of some 83,000 tested, about 20% had one in any assay.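 The test compound was applied at a single concentration to cells in 96-well plates for 48 hours, and percent growth was recorded.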 A number with no mark means an inactive call. Calls of active or inactive are those of the source.

This assay relates to OVCAR-8 ovarian. Nature of the assay: NCI-60 one-dose screen, 48 h (100 = growth as untreated, 0 = no growth, -100 = all killed). The following applies: 10 µM unless noted. As to the method: Growth inhibition of the OVCAR-8 human tumor cell line is measured as a screen for anti-cancer activity. Cells are grown in 96 well plates and exposed to the test compound for 48 hours. Compounds are tested at a single concentration, which is 10^-5 M for most compounds. The reported endpoint is percent growth (GI% or GIPRCNT), where numbers from 0 - 100% represent growth inhibition, and numbers from -100% - 0 represent cell death. For example, a value of 40 represents 60% growth inhibition. A value of 0 means no net growth occurred over the course of the experiment. A value of -40 indicates 40% of cells at the beginning of the experiment died by the end of the experiment. A value of -100 means all cells are dead at the end of the experiment.
NCI-60 Human Tumor Cell Lines Screen was performed using the standard one-dose NCI protocol, which is described in more detail at https://dtp.cancer.gov/discovery_development/nci-60/default.htm.
Compounds with GIPRCNT values below 10 were considered active. Activity score was based on GIPRCNT using the following formula: […]
Score is 0 for GIPRCNT values of 100 or above, 50 for GIPRCNT values of 0, and 100 for GIPRCNT values of -100.
Regarding `CCOP(=O)(OCC)Oc1ccc(Sc2ccc(OP(=O)(OCC)OCC)cc2)cc1`, the growth is 99.8%.
Consider `C[C@]12CCC(=O)CC1CC[C@@H]1C2CC[C@@]2(C)C1CC[C@@H]2OC(=O)CC[Se][Se]CCC(=O)O[C@H]1CCC2[C@@H]3CCC4CC(=O)CC[C@]4(C)C3CC[C@@]21C` (stereo not given in full), for which the growth is 94.2%.
Under `COC(=O)C(=[N+]=[N-])C(=O)OC` stands 101%; under `CNC(=O)Oc1ccccc1-c1ccccc1`, 103%.
`COc1cc(C2(C#N)CCN(C)CC2)cc(OC)c1OC`: the growth was 101%.
As to `O=C(CC1(O)C(=O)Nc2ccc(F)cc21)c1ccc(C(=O)NCC2CCC3(CC2)OOC2(CCCCC2)OO3)cc1` (stereo not given), the growth is 19.7%.
Under `O=C(O)C1[O][Sb][O]C1C(=O)O` (stereo not given) stands 101%.
Take `ClCCN(CCCl)c1nc(Cl)c(C2CC(c3ccc(Cl)cc3)=NN2c2cc(Cl)cc(Cl)c2)s1` (stereo not given): the growth was 99.1%.
As to `N#[N+]c1cnc([O-])[nH]c1=O`, the growth was 88.7%.
`O=C(O)CNC(=O)c1ccccc1`: the growth was 113%.
Under `COc1ccc(OC)c(/C=C(/C)[N+](=O)[O-])c1` stands 13.1%; under `O=[As]c1ccc(C(=O)c2ccc(Oc3ccccc3)cc2)cc1` (stereo not given), -97.3% (active); under `CC(=O)C1CCC2C3CC=C4CC(OC(=O)Cc5ccc(N(CCCl)CCCl)cc5)CCC4(C)C3CCC12C` (stereo not given), 103%.
On to `CO[C@@H]([CH2][Hg][S]C#N)[C@@H]([CH2][Hg][S]C#N)OC`, for which the growth was 107%.
In the case of `Cc1ccc(N)cc1[As]=[As]c1cc(N)ccc1C` (stereo not given), the growth is -95.3% (active).
With `CN(C)P1(N(C)C)=NP(N(C)C)(N(C)C)=NP(N(C)C)(N(C)C)=N1`, the growth was 96.1%.
On to `C[CH2][Sn]([CH2]C)([CH2]C)[NH]S(=O)(=O)c1ccc(C)cc1`, for which the growth was 104%.
For `CCC(/C=C(C)/C=C/C(=O)c1c(O)c(-c2ccc(O)cc2)c[nH]c1=O)CO` (stereo not given), the growth was 92.4%.
On to `Oc1ccc(Br)cc1CN1CCN(Cc2ccc(Cl)cc2)CC1`, for which the growth is 60.6%.
In the case of `O=[N+]([O-])c1cccc([As]=[As]c2cccc([N+](=O)[O-])c2)c1` (stereo not given) it was -70% (active); in that of `CC1(C)CC(=O)CC(C)(C)N1N=O`, 102%.
As for `O=C(C(=O)N1CCCC1)c1cn(CCCCCn2cc(C(=O)C(=O)N3CCCC3)c3ccccc32)c2ccccc12`, the growth is 90.8%.
As for `CC(=O)C1C(=O)N(C)C(=O)N(C)C1=O`, the growth was 109%.
Regarding `S=P(N1CCCCCC1)(N1CC1)N1CC1`, the growth was 100%.
As to `CC(=O)N(C)C1=Nc2ccc(Cl)cc2C(c2ccccc2)=[N+]([O-])C1`, the growth is 102%.
`CC1([N+](=O)[O-])COP(=O)(Nc2ccc(F)cc2)OC1` (stereo not given): the growth was 101%.
Under `CC1(C)N=C(N)N=C(N)N1c1ccc(CCCCc2ccc(Cl)cc2S(=O)(=O)F)c(Cl)c1` stands 15.2%; under `O=c1[nH]c2cc(Cl)ccc2n1C1CCN(CCCC(c2ccc(F)cc2)c2ccc(F)cc2)CC1`, -56.7% (active); under `Nc1nc(N)c(-c2ccc(Cl)c(Cl)c2)c(/C=C/c2ccc(S(=O)(=O)F)cc2)n1`, 81.6%.
In the case of `Nc1cccc2c1Oc1ccccc1O2` it was 104%; in that of `N#[N+]c1nc2nc(N)[nH]c(=O)c2[nH]1`, 100%; in that of `C[C@]12CC[C@@H]3c4ccc(OC(=O)Cc5ccc(N(CCCl)CCCl)cc5)cc4CC[C@H]3[C@@H]1CC[C@@H]2OC(=O)Cc1ccc(N(CCCl)CCCl)cc1`, 109%.
As for `CC1(C)N=C(N)N=C(N)N1c1ccc(CNC(=O)Nc2ccc(S(=O)(=O)F)c(Cl)c2)c(Cl)c1`, the growth was 25.4%.
Consider `CN1CC2CCC(C1)C2=O`, for which the growth was 104%.
Take `O=CC(Br)C(Br)c1ccccc1` (stereo not given): the growth was 85.6%.
On to `ClCCN(CCCl)c1ccc(/C=C\c2ccnc3ccccc23)cc1`, for which the growth was 79.8%.
Turning to `CC(CC(C#N)(c1ccccc1)c1ccccc1)N1CCOCC1` (stereo not given), the growth is 108%.
In the case of `CC(=O)O[C@H]1CC[C@H]2[C@@H]3CC[C@H]4CC=C(C)C[C@]4(C)[C@H]3CC[C@]12C` it was 102%.
Turning to `CCOC(=O)Nc1cc(Cl)c([N+](=O)[O-])c(NC(=O)OCC)n1`, the growth was 64.6%.
On to `O=C(NCc1ccc([N+](=O)[O-])cc1)Nc1ccc(S(=O)(=O)F)cc1`, for which the growth was 80%.
